Assay outcomes (PubChem)
This is one part of a sample in which hits are shown more often than they occur.
ST2 IL33 inh = inhibitors of human ST2 (IL1RL1) binding to IL-33, primary screen, biochemical, AlphaLISA | AlphaLISA ST2-Fc/biotin-IL-33 interaction, 1 h | Interleukin-1 receptor-like 1 (Homo sapiens), Q01638 | inhibition, % for hits at 17 µM | 78,000 compounds, 2.3% hits | AID 1259354, 2018; in the data active means inhibition above about 30%
Target sequence (Q01638 whole entry, looked up): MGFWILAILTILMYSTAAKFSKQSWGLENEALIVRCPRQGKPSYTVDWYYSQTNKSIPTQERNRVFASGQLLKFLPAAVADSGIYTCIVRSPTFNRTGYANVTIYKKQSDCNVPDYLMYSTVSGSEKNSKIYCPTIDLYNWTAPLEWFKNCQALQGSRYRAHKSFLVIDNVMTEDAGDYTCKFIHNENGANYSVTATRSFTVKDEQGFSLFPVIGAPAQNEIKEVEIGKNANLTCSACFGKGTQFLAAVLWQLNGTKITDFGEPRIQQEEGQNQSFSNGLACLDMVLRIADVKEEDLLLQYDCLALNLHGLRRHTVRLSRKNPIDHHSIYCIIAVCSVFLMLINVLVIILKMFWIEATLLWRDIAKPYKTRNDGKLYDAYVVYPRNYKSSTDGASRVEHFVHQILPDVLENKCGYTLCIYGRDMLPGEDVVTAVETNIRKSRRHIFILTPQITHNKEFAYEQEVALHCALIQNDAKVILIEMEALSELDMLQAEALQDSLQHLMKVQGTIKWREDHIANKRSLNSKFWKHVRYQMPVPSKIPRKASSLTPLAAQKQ
The depositor's hits bear a star; i = inactive; ! = not confirmed by another sample.

SMILES	ST2 IL33 inh
O=[N+]([O-])C=C(c1ccccc1)c1ccccc1	39%*
COC(=O)c1ccc(C(=O)Nc2nc3ccc4ccccc4c3s2)cc1	i
COc1ccccc1C(=O)Nc1cccc(NC(=O)CC(C)n2cccn2)c1 (stereo unspecified)	i
O=C(N[C@H]1C[C@H]2C(=O)NC[C@@H](CCC(=O)N3CCN(c4ccccn4)CC3)N2C1)c1cccs1	33%*
O=C(Nc1nnc(-c2ccccc2Cl)s1)Nc1ccccc1F	i
CCOC(=O)C12CC1/C(=N\O)c1ccccc1O2 (stereo unspecified)	i
CC(NC(=O)c1ccc(Cl)cc1)C1CC2CCC1C2 (stereo unspecified)	i
CCN(C(=O)c1cc(-c2ccccc2)n[nH]1)C1CCS(=O)(=O)C1 (stereo unspecified)	i
CN1C[C@@H](NC(=O)Nc2cccc(F)c2)C[C@H]1c1nc(-c2cccnc2)no1	i
CC(=O)NCCc1ccc(O)c(O)c1	i
O=C(c1cc(O)c(O)c([N+](=O)[O-])c1)c1ccccc1F	i
Cc1cccc(C2=N/C(=C\c3ccco3)C(=O)O2)c1	47%*
CCC1Oc2ccccc2N(CC(=O)NCCCN2CCCCCC2)C1=O (stereo unspecified)	i
CCN(Cc1noc(CC(C)C)n1)C(=O)c1cn2c(n1)CNCC2	i
Cc1ccnc(NC(c2ccc(N(C)C)cc2)c2ccc3cccnc3c2O)c1 (stereo unspecified)	32%*
O=C(Nc1nnc(C2CCCC2)s1)c1cccc(Cl)c1	i
Cc1csc2ncc(C(=O)Nc3cc(Cl)ccc3Cl)c(=O)n12	i
N.N.[Cl-].[Cl-].[Pt+4]	77%*
CCN(CC)CCNC(=O)c1ccc(N)cc1	i
COCCn1c(=O)[nH]c2cc(C(=O)NCCN3CCOCC3)ccc2c1=O	i
C[C@H]1[C@@H]2[C@H]3OC(=O)[C@@H](C)[C@@H]3CC[C@@]2(C)CC[C@@H]1NC(=O)C1CCCCC1	i
O=C(NCc1ccccc1)c1ccccc1-c1nc2ccccc2[nH]1	i
Cc1cc(NC2CCCCC2)nc(-c2ccccc2O)n1	i
O=C1NC(=O)C(c2ccccc2)(c2ccccc2)N1	i
Cc1ccc(O)c(N=Cc2cccc([N+](=O)[O-])c2O)c1	i
SMILES	ST2 IL33 inh
CCOC(=O)c1c(N)n(-c2ccc(OCC)cc2)c2nc3ccccc3nc12	i
Cc1c(C(=O)Nc2ccc(NC(=O)c3ccco3)cc2)cccc1[N+](=O)[O-]	i
O=[N+]([O-])c1c(Nc2ccccc2)sc2ccccc12	37%*
FC(F)(F)c1cc(-c2cccs2)nc(NCc2cccnc2)n1	i
CCn1c(C2CCN(C(=O)c3ccccc3C(=O)OC)CC2)nn(C)c1=O	i
COc1ccc(C=C2C(=O)OC3(CCCCC3)OC2=O)cc1O	i
Cc1nccn1S(=O)(=O)c1cc(Cl)c(Cl)cc1Cl	i
COC(=O)C1=C(C)Nc2nc(SCc3ccccc3)[nH]c(=O)c2C1c1ccc(F)cc1 (stereo unspecified)	i
Cc1ccc(NC(=O)c2ccccc2C)c([N+](=O)[O-])c1	i
Cc1ccc(N2C(=O)C(N3C(=O)c4ccccc4C3=O)C2c2ccc(N(C)C)cc2)cc1F (stereo unspecified)	31%*!
Nc1c(C(=O)Nc2ccccc2)sc2nc3c(cc12)CCCCC3	i
Cn1cnnc1-c1cccc([N+](=O)[O-])c1	i
O=C(c1ccccc1Br)N1N=C(c2ccccc2)CC1(O)C(F)(F)F (stereo unspecified)	i
Cc1ccccc1Cn1cc(C(=O)Nc2ccc(F)cc2)ccc1=O	i
N#Cc1c(C(F)(F)F)cc(-c2cccs2)nc1SCC(=O)Nc1ccc([N+](=O)[O-])cc1	38%*
O=[N+]([O-])c1cc2c(cc1CN1CCN(c3ccccc3)CC1)OCO2	i
Cn1c(=O)c2c(SCC(=O)c3ccccc3)nc(-c3cccs3)nc2n(C)c1=O	i
Cc1cc(Nc2ccc(N(C)C)cc2)c2cc(Cl)ccc2n1	39%*
CCOC(=O)C1(Cc2ccccc2F)CCCN(C(=O)C2=CCCC2)C1 (stereo unspecified)	i
Cc1ccc(OCc2nnc(SCC(=O)Nc3cccc(F)c3C)o2)cc1	i
CCc1cc2c(=O)c(-c3ccccc3Cl)c(C)oc2cc1O	i
CCOC(=O)C(CC)Sc1nc2c(c(=O)n1-c1ccc(Br)cc1)SCC2 (stereo unspecified)	i
O=C1CCCCN1CC(=O)N(CC1CCN(C2CCCC2)CC1)CC1CCCO1 (stereo unspecified)	i
COc1ccccc1C1C2=C(CC(C)(C)CC2=O)Nc2nc(SC)[nH]c(=O)c21 (stereo unspecified)	i
COC(=O)[C@@H]1Cc2ncn(Cc3ccc(Cl)cc3)c2CN1S(C)(=O)=O	i
SMILES	ST2 IL33 inh
NC(=O)c1ccccc1	i
NCCCCCC(=O)O	i
CCCCc1ncc(CN2CCC3(CC2)C(=O)NCCN3C)[nH]1	i
O=C1Nc2ccccc2C(O)(C(=O)NCc2ccc3c(c2)OCO3)N1c1ccccc1 (stereo unspecified)	30%*
CCOc1ccc(/C=C2\N=C(c3ccccc3Cl)OC2=O)cc1	i
COc1cc(/C=C2\SC(c3ccc(C)cc3)=NC2=O)ccc1O	62%*
COCCCn1c(=N)c(C(=O)NC2CCCC2)cc2c(=O)n3cccc(C)c3nc21	i
O=C1c2ccccc2C(=O)C1c1ccccn1	i
O=C(Nc1ccccc1Cl)c1ccccc1Br	i
Cc1ccc(C)c2c1NC(=O)C2CC(=O)N(CCO)Cc1nccs1 (stereo unspecified)	i
c1ccc(C2Oc3ccccc3C3CC(c4cccs4)=NN32)cc1 (stereo unspecified)	34%*
O=C(O)c1ccc2ccccc2n1	i
CNC(=O)CN1C(=O)/C(=C/c2ccccc2F)Sc2ccccc21	i
COc1cc(C(=O)Nc2ccc(-c3nc4cc(C)ccc4o3)c(O)c2)cc(OC)c1OC	i
O=S(=O)(c1ccc(-c2csc(=Nc3ccc(Cl)cc3)n2CCCO)cc1)N1CCCC1	40%*
COc1ccc(Nc2cc(C)nc(Nc3ccc(NC(=O)c4ccc(OC)cc4)cc3)n2)cc1	32%*
COC(=O)[C@@H]1C[C@@H](NC(=O)COc2cccnc2)CN1C	i
Cn1c(=O)c2c(nc(NCCOCCO)n2Cc2ccccc2Br)n(C)c1=O	i
CSc1nc2n(n1)C(c1ccc(Br)cc1)C(C(=O)Nc1ccccc1)=C(C)N2 (stereo unspecified)	i
CN1C[C@@H](NS(=O)(=O)c2ccc(C#N)cc2)C[C@H]1c1nc(-c2ccccc2)no1	51%*
CC1=NN(c2cccc(F)c2)C(=O)/C1=C/c1ccc(N(C)C)cc1	i
Nc1ccc(-c2cc(-c3ccccc3)nc(-c3ccc(N)cc3)n2)cc1	i
Cc1ccc2c(N)c(C(=O)c3ccc(Cl)cc3)sc2n1	i
Cc1cccc(-c2nc(SCC(=O)Nc3nccs3)c(-c3ccccc3)[nH]2)c1	i
Cc1ccc(Cl)cc1N1C(=O)c2c(C)nc3ccccc3c2C1=O	31%*
O=C1CC(c2cccs2)CC2=C1C(c1cc(F)ccc1F)Nc1ccccc1N2 (stereo unspecified)	i
CC(=O)N1CCCn2nc(C(=O)NCC(c3ccc(C)o3)N(C)C)cc2C1 (stereo unspecified)	i
N#Cc1c(NC(=O)c2cc(-c3cccc(Cl)c3)on2)sc2c1CCC2	i
CCCCOc1ccc(-c2nc3s/c(=C\c4ccco4)c(=O)n3n2)cc1	i
O=C(NCc1ccccn1)C1CC(=O)N(CCc2ccccc2)C1 (stereo unspecified)	i
